Columns and labels:
Details in all cases: concentration: 1 μM, replicates: in singlicate; n = 1
CSNK1G1 = system: CSNK1G1
CSNK1G2 = system: CSNK1G2
CSNK1G3 = system: CSNK1G3
CSNK2A1 = system: CSNK2A1
CSNK2A2 = system: CSNK2A2
CTK = system: T1, CTK
T1 construct: gene MATK

DAPK1 = system: DAPK1
DAPK2 = system: DAPK2
DAPK3 = system: DAPK3
DCAMKL1 = system: T2, DCAMKL1
T2 construct: gene DCLK1

DCAMKL2 = system: T3, DCAMKL2
T3 construct: gene DCLK2

DCAMKL3 = system: T4, DCAMKL3
T4 construct: gene DCLK3

DDR1 = system: DDR1
DDR2 = system: DDR2
DLK = system: T5, DLK
T5 construct: gene MAP3K12

DMPK2 = system: T6, DMPK2
T6 construct: gene CDC42BPG

DMPK = system: DMPK
DRAK1 = system: T7, DRAK1
T7 construct: gene STK17A

DRAK2 = system: T8, DRAK2
T8 construct: gene STK17B

DYRK1A = system: DYRK1A
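Note: KINOMEscan kinase panel screen.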

| SMILES | %Inh (CSNK1G1) [%] | %Inh (CSNK1G2) [%] | %Inh (CSNK1G3) [%] | %Inh (CSNK2A1) [%] | %Inh (CSNK2A2) [%] | %Inh (CTK) [%] | %Inh (DAPK1) [%] | %Inh (DAPK2) [%] | %Inh (DAPK3) [%] | %Inh (DCAMKL1) [%] | %Inh (DCAMKL2) [%] | %Inh (DCAMKL3) [%] | %Inh (DDR1) [%] | %Inh (DDR2) [%] | %Inh (DLK) [%] | %Inh (DMPK2) [%] | %Inh (DMPK) [%] | %Inh (DRAK1) [%] | %Inh (DRAK2) [%] | %Inh (DYRK1A) [%] |
| --- | --- | --- | --- | --- | --- | --- | --- | --- | --- | --- | --- | --- | --- | --- | --- | --- | --- | --- | --- | --- |
| Cc1ccc(O)cc1Nc1ccnc2cc(-c3ccc(CN4CCCCC4)o3)ccc12 [GW557777] | 6 | 5 | 7 | 0 | 0 | 27 | 16 | 3 | 1 | 25 | 10 | 0 | 98.1 | 94.5 | 0 | 7 | 0 | 10 | 0 | 0 |
| Cc1cc(-c2ccnc(Nc3cccc(C#N)c3)n2)cc(C)c1O [GSK1440913] | 17 | 12 | 55 | 40 | 46 | 4 | 20 | 9 | 5 | 8 | 10 | 61 | 0 | 23 | 46 | 22 | 0 | 96.8 | 45 | 46 |
| COc1cccc(C2=C(Nc3cccc(O)c3)C(=O)NC2=O)c1 [SB-390771] | 9 | 0 | 15 | 0 | 8 | 0 | 14 | 0 | 16 | 21 | 0 | 31 | 0 | 17 | 26 | 0 | 0 | 0 | 0 | 57 |
| CCn1c(-c2nonc2N)nc2c(-c3ccccc3)ncc(OCCCN)c21.O=C(O)C(F)(F)F.O=C(O)C(F)(F)F [GSK260205] | 10 | 0 | 29 | 22 | 31 | 0 | 10 | 2 | 25 | 0 | 9 | 70 | 26 | 31 | 0 | 100 | 0 | 5 | 2 | 23 |
| Cl.Cl.NCC(NC(=O)c1cc(-c2cccnc2)c(-c2ccnc3[nH]ccc23)s1)c1ccccc1 (stereo not shown) [GSK1323434] | 39 | 63 | 68 | 32 | 40 | 0 | 59 | 21 | 27 | 21 | 9 | 0 | 11 | 55 | 34 | 51 | 79 | 19 | 0 | 48 |
| COc1cccc(-c2nc(-c3ccccc3)[nH]c2-c2ccncc2)c1 [SB-610250] | 0 | 0 | 22 | 0 | 0 | 0 | 0 | 0 | 19 | 14 | 22 | 14 | 78 | 49 | 16 | 68 | 0 | 0 | 0 | 22 |
| Cl.N#CCc1ccc(Nc2nccc(Nc3ccc(Oc4ccccc4)cc3)n2)cc1 [GW639905] | 1 | 0 | 8 | 0 | 9 | 28 | 0 | 60 | 40 | 12 | 0 | 1 | 32 | 5 | 35 | 0 | 0 | 22 | 0 | 19 |
| c1ccc(Oc2ccc(Nc3ccnc4cc(-c5ccc(CN6CCCCC6)o5)ccc34)cc2)nc1 [GW567143] | 0 | 6 | 3 | 15 | 12 | 5 | 0 | 0 | 0 | 4 | 8 | 25 | 30 | 35 | 79 | 0 | 0 | 0 | 0 | 26 |

Reference: paper PMC5540273 (PLoS ONE, 2017)
